Screens (PubChem)
An excerpt weighted towards active compounds, which were near 2.3% of everything screened.
GBA mod: human lysosomal glucosylceramidase modulation. 48,000 compounds, 1.1% hits. Potency, µM. purified enzyme, resorufin glucoside fluorescence (screen aimed at inhibitors), 20 min. AID 360; in the data active means potency below about 15 µM; inconclusive means mostly about 16 µM to 33 µM;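 further: the screen sought inhibitors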
Target sequence (P04062 whole entry, looked up): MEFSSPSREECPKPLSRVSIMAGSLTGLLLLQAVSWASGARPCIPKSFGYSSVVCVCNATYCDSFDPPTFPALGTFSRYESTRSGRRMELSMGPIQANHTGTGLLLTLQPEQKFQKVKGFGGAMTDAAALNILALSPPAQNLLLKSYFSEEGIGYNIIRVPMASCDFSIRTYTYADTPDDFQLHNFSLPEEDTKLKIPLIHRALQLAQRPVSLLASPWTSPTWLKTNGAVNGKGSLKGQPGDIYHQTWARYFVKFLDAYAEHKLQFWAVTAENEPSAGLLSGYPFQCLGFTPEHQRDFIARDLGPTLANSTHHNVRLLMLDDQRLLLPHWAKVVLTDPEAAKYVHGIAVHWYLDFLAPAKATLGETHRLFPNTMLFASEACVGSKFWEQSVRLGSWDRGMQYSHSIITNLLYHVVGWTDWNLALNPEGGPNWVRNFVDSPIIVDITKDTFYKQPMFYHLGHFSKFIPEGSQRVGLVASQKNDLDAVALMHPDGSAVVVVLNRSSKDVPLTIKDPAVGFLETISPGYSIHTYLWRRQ
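Normal human glucocerebrosidase (0.2 nM final) was assayed with resorufin β-D-glucopyranoside (30 uM final) in 50mM citric acid/KH2PO4, 10mM sodium taurocholate, 0.01% tween-20, pH 5.9. Compounds were titrated; fluorescence (Ex 548, Em 600) read after 20 min at RT.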
Bst PK mod: modulators of Bacillus stearothermophilus pyruvate kinase. purified pyruvate kinase, luminescence ATP production; ribose 5-phosphate activator present at AC10. Potency, µM. 51,000 compounds, 1.2% hits. AID 361; in the data active means potency below about 11 µM; inconclusive means mostly about 12 µM to 25 µM;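 the screen sought inhibitors and activators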;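 further: scaled between full activation by ribose 5 phosphate and full inhibition by luteolin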
* = called active by the depositor; i = inactive; ? = inconclusive; . = no result given. Potency means the concentration at half of the fitted maximal effect.

SMILES | GBA mod | Bst PK mod
CC(=O)Cc1nsc(NC(=O)c2ccc(COc3ccccc3)o2)n1 | . | >57
Brc1ccc(-c2cn3cccnc3n2)cc1 | >77 | 5.9*
O=C(O)c1cccc(COc2ccccc2Cl)c1 | >77 | 6.7*
O=C(Nc1ccc2c(c1)Cc1ccccc1-2)c1ccco1 | >77 | 8.8*
CCOC(=O)c1cnn(-c2cc(C)c3cc(C)cc(C)c3n2)c1N | >77 | >57
Cc1noc(C)c1CSc1ccccc1C(=O)Nc1nccs1 | >77 | >57
Cc1ccccc1CS(=O)(=O)CCC(=O)N1CCN(c2ccc(N3CCOCC3)nn2)CC1 | >77 | >57
Cc1ccc(C(=O)OCc2cn3ccccc3n2)cc1 | >77 | >57
Cc1nn(-c2ccccc2)c2sc(C(=O)OCc3nnc(-c4ccccc4)o3)cc12 | . | >57
Cc1cc(C2N=C(N)Nc3nc4ccccc4n32)c(C)n1-c1ccccc1Cl (stereo not given) | 13* | >57
COc1ccccc1OCc1ccc(C(=O)Nc2ccncc2)o1 | 13* | >57
COc1ccc(CC(=O)Nc2cccc(-c3nnc(-c4ccccc4)o3)c2)cc1OC | ? | i
O=CNCC(=O)NCCc1ccc(Cl)cc1 | >77 | >57
CN1C(=C2C(=O)OC(C)(C)OC2=O)Sc2ccccc21 | i | i
CCOc1ccc(N2CC(C(=O)OC)CC2=O)cc1 (stereo not given) | >77 | >57
O=C1CC(c2cccc(Cl)c2)CC(O)=C1C=NCCCO (stereo not given) | >77 | >57
Cc1cc(C)c(S(=O)(=O)n2nc(C)c(Br)c2C)c(C)c1 | >77 | .
Cc1nnc(SCC(=O)Nc2nsc(-c3ccccc3)n2)s1 | >77 | .
Cc1ccc(N(CC(=O)N2CCN(C3CCCCC3)CC2)S(=O)(=O)c2cccnc2)cc1 | >77 | >57
CN=c1scc(C)n1/N=C/c1ccc(O)cc1O | >77 | 1.1*
CC(C)CNC(=O)NC1C(NC(=O)NCC(C)C)N(C)C(=O)N1C (stereo not given) | >77 | 10*
c1ccc2[nH]c(SCc3ccc(-c4nnco4)cc3)nc2c1 | >77 | .
O=S(=O)(Nc1cc(Cl)ccc1N1CCCCC1)c1cccs1 | 15* | >57
Cc1c(NC(=O)c2cc(-n3cnnc3)ccc2Cl)cccc1-c1nc2ccccc2o1 | >77 | 5.7*
CCOc1ccc(NC(=O)CSc2nnc(-c3ccncc3)n2CC2CCCO2)cc1 (stereo not given) | >77 | >57
SMILES | GBA mod | Bst PK mod
CC1CCCCN1S(=O)(=O)c1ccc2c(c1)CCN2C(=O)C1CCC1 (stereo not given) | >77 | >57
c1cnc(N2CCN(c3nc4ccccc4n4cnnc34)CC2)nc1 | >77 | i
CCOc1ccc(-c2nc(-c3ccc(OC)cc3)no2)cc1OCC | >77 | >57
O=S(=O)(c1ccc2c(c1)OCCO2)N1CCN(c2nc3ccccc3s2)CC1 | >77 | >57
c1ccc2c(c1)nc(-c1ccncc1)n1nnnc21 | >77 | 8.9*
Cc1sc2nc3c4ccccc4c(NCc4ccco4)nn3c(=O)c2c1C | ? | 2*
CCCNC(=O)c1ccccc1NC(=O)CN(c1ccccc1OCC)S(C)(=O)=O | >77 | >57
CCOc1cc(C)nc(N2CCCC(C(=O)NCc3ccccc3F)C2)n1 (stereo not given) | >77 | >57
Cc1ccc(-c2nnn(CC(=O)N(CC(=O)NCc3ccccc3)c3cccc(C)c3C)n2)o1 | >77 | 4.4*
CCN1CCN(c2ccc(NC(=O)c3cccnc3)cc2Cl)CC1 | 6.3* | >57
CCN(CC)S(=O)(=O)c1ccc(C(=O)OCn2nnc3ccccc3c2=O)cc1 | >77 | >57
CC1(C)CC2(CC(C)(C)NC(=O)N2)NC(=O)N1 | >77 | >57
Cc1nnc(NC(=O)c2ccccc2F)s1 | 7.9* | >57
CCCCN(CC)S(=O)(=O)c1ccc(C(=O)Nc2nnc(-c3ccccc3Cl)o2)cc1 | >77 | >57
Cc1ccc(NC(=O)COC(=O)C2CC2C)c(S(=O)(=O)N2CCCCC2)c1 (stereo not given) | >77 | >57
Cc1ccc(S(=O)(=O)N2CCCCC2)cc1C(=O)c1nccn1C | 10* | >57
CNc1nn(-c2cccc(Cl)c2)nc1N | >77 | .
O=C(Nn1c(-c2ccccc2)nc2ccccc2c1=O)C1CCC1 | >77 | >57
COc1ccc(Cl)cc1NC(=O)CSc1nc(N2CCCCC2)nc(N2CCCCC2)n1 | >77 | >57
O=C(CNS(=O)(=O)c1ccc(Br)s1)NCC1COc2ccccc2O1 (stereo not given) | . | >57
O=c1cc(-c2ccccc2)[nH]n1-c1nc2ccccc2s1 | >77 | >57
O=C(COC(=O)c1cccs1)NCc1ccc2c(c1)OCO2 | >77 | >57
COC(=O)C1=C(CSCc2ccco2)NC(=O)NC1c1cc(C)ccc1C (stereo not given) | >77 | >57
Cc1nc(/N=C(\N)Nc2ccccc2)nc2ccccc12 | . | 9.3*
O=C(Nc1nc2ccccc2[nH]1)c1ccccc1F | . | 1.4*
SMILES | GBA mod | Bst PK mod
O=C(Nc1ccc2c(c1)ncn2-c1ccccc1)c1ccco1 | >77 | 10*
CCN(CC)S(=O)(=O)c1cccc2cc(C(=O)O)c(O)cc12 | >77 | >57
CCOC(=O)C1=C(C)N=C2SC(CC)C(=O)N2C1c1ccc(OC(C)=O)c(OCC)c1 (stereo not given) | >77 | >57
COc1ccc(-n2nc3c(c2NC(=O)c2cc4ccccc4oc2=O)CS(=O)(=O)C3)cc1 | >77 | >57
Cn1c(=O)[nH]c(=O)c2[nH]c(N(Cc3ccccc3)Cc3ccccc3)nc21 | >77 | >57
COc1ccccc1OCc1nc(C#N)c(N2CCC(C(N)=O)CC2)o1 | >77 | >57
O=c1cc(-c2ccccc2)[nH]c2nc3ccccc3n12 | >77 | 1*
COc1ccc(NC(=O)c2ccc(NS(=O)(=O)c3c(C)noc3C)cc2)cc1OC | 0.29* | >57
CN1CCN(C(=O)c2cccc(COc3cc(Cl)ccc3Cl)c2)CC1 | . | >57
Cc1ccc2[nH]c(=O)c(CN(Cc3ccccc3Cl)C(=O)N3CCOCC3)cc2c1 | >77 | >57
Cc1ccc(NC(=O)CCn2cnc3ccccc3c2=O)cc1Cl | 6.5* | >57
O=C(NC(=O)c1cccc(OC(F)(F)C(F)F)c1)OC1CCS(=O)(=O)C1 (stereo not given) | ? | >57
Cc1cc(C(=O)COC(=O)c2ccc3c(c2)OCO3)c(C)n1Cc1cccs1 | 14* | .
Cc1cccc(-n2c(O)c(C=Nc3ccc4c(c3)OCO4)c3ccccc3c2=O)n1 | >77 | >57
Cn1cc(C(=O)NCCN2CCN(c3ccccc3F)CC2)c2c3ccccc3n(C)c2c1=O | . | >57
CN(C(=O)COC(=O)C1CCN(S(=O)(=O)c2cccs2)CC1)C1CCS(=O)(=O)C1 (stereo not given) | >77 | >57
Cc1cccc(N(CC(=O)NCc2ccccc2)C(=O)Cn2nnc(-c3ccc(C)o3)n2)c1 | >77 | >57
CCCc1nc2ccccc2c(=O)n1/N=C/c1ccc(O)cc1O | >77 | >57
CCOC(=O)c1[nH]c(C(=O)O)c(CCN(CC)CC)c1C | >77 | >57
Clc1ccc2nc(CN3CCCc4ccccc43)cn2c1 | ? | >57
